Results on 1 sequence are retold here after paper PMC7862700, “An all-to-all approach to the identification of sequence-specific readers for epigenetic DNA modifications on cytosine”.

Common to all, as to experiment: DAPPL (digital affinity profiling via proximity ligation, sequencing); 10 mM Tris-HCl pH 7.5, 50 mM NaCl, 1 mM DTT, 4% glycerol, room temperature, 30 min; GST-TFs on glutathione beads, 16-mer random dsDNA library, 0.1% formaldehyde crosslink after washing; high values mean tight binding
One assay concerns the target T1, FEV (Homo sapiens, UniProt Q99581 1-238).
T1 sequence: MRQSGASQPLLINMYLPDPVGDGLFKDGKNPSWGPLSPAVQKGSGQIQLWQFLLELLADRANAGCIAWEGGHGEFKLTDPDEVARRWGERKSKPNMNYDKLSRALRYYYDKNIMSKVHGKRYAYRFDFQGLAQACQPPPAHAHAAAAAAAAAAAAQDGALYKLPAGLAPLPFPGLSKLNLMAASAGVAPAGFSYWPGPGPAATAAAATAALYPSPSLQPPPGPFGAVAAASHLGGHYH
As to conditions: protein: recombinant; tags: N-terminal GST; dsDNA, one strand shown. The gist of the method: (§1)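 After expression in yeast as GST fusions, human transcription factors were bound to glutathione beads, DNA-barcoded and mixed with a tag-only sample. The pools were incubated with 200 nmole of a 16-mer random double-stranded DNA library in Tris/NaCl/DTT/glycerol buffer (30 min, room temperature), washed and crosslinked with 0.1% formaldehyde. Proximity ligation with BsaI/T4 ligase ran for 1 h at 37 °C, before PCR amplification and sequencing on an Illumina NextSeq500. Binding signal is a hexamer's read frequency for a factor divided by its frequency for the tag-only sample.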

The next assay addresses ETV5 (Homo sapiens, UniProt P41161 1-510). Particulars: protein: recombinant; tags: N-terminal GST; dsDNA, one strand shown. A digest of the protocol: as §1
The target of the next assay is HSF1 (Homo sapiens, UniProt Q00613 1-529). Particulars: protein: recombinant; tags: N-terminal GST; chain copies: 3; dsDNA, one strand shown. A digest of the protocol:
as §1

A further assay addresses T2, SPIC (Homo sapiens, UniProt Q8N5J4 1-248).
T2 sequence: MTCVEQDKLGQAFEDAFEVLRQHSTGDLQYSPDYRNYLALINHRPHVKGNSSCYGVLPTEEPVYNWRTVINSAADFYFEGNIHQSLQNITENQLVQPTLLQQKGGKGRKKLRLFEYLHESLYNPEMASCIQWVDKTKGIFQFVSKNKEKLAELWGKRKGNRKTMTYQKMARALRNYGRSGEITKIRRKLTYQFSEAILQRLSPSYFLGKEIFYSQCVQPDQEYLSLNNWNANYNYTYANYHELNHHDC
Particulars: protein: recombinant; tags: N-terminal GST; dsDNA, one strand shown. The gist of the method: as §1

The target in another assay is ELF4 (Homo sapiens, UniProt Q99607 1-663). As to conditions: protein: recombinant; tags: N-terminal GST; dsDNA, one strand shown. A digest of the protocol: as §1
Sequence of ELF4 (Q99607 whole entry): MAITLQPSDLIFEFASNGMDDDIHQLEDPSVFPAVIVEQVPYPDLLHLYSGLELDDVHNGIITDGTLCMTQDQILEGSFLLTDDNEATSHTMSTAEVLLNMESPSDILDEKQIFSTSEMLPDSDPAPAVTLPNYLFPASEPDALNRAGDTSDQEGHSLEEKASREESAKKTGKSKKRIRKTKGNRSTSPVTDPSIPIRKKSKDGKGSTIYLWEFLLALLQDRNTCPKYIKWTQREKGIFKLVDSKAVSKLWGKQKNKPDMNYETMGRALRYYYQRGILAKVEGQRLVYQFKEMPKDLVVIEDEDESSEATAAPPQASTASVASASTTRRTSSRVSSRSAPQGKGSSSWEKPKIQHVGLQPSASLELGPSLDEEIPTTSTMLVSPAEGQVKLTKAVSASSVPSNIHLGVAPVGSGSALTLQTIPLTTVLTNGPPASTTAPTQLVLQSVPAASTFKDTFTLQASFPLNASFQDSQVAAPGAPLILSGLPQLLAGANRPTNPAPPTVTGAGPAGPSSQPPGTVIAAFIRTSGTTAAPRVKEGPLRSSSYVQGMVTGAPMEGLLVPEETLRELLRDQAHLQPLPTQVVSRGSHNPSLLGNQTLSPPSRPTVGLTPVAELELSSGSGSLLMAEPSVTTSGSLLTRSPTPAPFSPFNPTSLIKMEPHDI
The target in the next assay is T3, ELK4 (Homo sapiens, UniProt P28324-2 1-405).
T3 sequence: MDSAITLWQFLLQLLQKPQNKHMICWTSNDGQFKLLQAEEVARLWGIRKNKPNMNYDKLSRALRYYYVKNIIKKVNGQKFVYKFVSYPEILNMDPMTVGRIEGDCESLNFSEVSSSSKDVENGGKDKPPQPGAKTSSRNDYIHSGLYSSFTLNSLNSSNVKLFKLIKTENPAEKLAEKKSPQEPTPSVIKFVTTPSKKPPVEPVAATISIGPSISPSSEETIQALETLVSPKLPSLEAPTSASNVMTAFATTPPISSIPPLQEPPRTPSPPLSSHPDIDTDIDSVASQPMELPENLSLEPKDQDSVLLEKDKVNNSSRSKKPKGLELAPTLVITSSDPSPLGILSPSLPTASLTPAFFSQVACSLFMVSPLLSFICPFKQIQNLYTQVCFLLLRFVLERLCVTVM
As to conditions: protein: recombinant; tags: N-terminal GST; dsDNA, one strand shown. A digest of the protocol:
as §1

Another assay deals with T4, ETV2 (Homo sapiens, UniProt O00321 1-342).
T4 sequence: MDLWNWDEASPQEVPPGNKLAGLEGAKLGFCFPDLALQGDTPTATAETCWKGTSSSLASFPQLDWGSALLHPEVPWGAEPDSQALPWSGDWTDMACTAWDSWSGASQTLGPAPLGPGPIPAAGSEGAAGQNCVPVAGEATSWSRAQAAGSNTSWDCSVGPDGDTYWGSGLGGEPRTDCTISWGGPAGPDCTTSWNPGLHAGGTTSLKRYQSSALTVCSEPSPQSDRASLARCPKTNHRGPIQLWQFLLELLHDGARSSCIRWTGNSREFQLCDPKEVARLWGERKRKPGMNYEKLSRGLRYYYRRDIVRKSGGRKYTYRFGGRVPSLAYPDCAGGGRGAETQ
Particulars: protein: recombinant; tags: N-terminal GST; dsDNA, one strand shown. A digest of the protocol:
as §1

The next assay addresses T5, ELF3 (Homo sapiens, UniProt P78545 1-371).
T5 sequence: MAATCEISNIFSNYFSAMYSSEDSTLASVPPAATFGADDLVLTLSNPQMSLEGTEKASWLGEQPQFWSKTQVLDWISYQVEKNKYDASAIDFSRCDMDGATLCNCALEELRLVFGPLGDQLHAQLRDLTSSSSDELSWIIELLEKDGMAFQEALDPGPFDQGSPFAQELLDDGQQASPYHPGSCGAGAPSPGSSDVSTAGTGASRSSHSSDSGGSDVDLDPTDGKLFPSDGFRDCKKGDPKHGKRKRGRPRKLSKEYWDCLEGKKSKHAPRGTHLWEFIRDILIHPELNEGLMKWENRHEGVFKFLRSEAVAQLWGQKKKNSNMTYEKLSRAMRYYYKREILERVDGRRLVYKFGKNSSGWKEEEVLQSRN
Particulars: protein: recombinant; tags: N-terminal GST; dsDNA, one strand shown. A digest of the protocol: as §1

The target in another assay is CRX (Homo sapiens, UniProt O43186 1-299). As to conditions: protein: recombinant; tags: N-terminal GST; dsDNA, one strand shown. A digest of the protocol: as §1
Sequence of CRX (O43186 whole entry): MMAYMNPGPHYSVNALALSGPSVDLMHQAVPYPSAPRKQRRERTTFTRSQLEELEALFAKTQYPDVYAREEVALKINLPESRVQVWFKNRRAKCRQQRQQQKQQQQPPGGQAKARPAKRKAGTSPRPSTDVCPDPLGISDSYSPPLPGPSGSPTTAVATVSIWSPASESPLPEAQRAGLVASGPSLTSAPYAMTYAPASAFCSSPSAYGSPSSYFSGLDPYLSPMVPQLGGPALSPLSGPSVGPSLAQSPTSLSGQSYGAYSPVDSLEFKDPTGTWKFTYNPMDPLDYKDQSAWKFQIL
Another assay deals with ETV1 (Homo sapiens, UniProt P50549 1-477). As to conditions: protein: recombinant; tags: N-terminal GST; dsDNA, one strand shown. The gist of the method:
as §1

Another assay concerns the target T6, ERF (Homo sapiens, UniProt P50548 1-548).
T6 sequence: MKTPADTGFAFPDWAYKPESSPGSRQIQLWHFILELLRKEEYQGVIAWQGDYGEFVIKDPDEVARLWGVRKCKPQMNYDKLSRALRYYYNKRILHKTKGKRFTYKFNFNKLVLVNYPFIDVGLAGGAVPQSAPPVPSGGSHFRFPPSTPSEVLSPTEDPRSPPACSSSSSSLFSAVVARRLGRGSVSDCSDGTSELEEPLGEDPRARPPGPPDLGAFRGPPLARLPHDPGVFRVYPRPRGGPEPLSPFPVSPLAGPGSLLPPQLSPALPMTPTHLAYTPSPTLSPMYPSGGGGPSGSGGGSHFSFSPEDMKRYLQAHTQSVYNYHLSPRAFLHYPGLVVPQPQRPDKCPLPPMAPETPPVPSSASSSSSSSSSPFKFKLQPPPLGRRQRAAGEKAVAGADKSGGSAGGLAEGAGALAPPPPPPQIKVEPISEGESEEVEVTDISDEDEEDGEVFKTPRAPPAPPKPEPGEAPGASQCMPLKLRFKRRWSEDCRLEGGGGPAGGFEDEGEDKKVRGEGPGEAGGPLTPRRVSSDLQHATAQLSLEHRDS
Particulars: protein: recombinant; tags: N-terminal GST; dsDNA, one strand shown. A digest of the protocol: as §1

The next assay concerns the target T7, ETV3L (Homo sapiens, UniProt Q6ZN32 1-361).
T7 sequence: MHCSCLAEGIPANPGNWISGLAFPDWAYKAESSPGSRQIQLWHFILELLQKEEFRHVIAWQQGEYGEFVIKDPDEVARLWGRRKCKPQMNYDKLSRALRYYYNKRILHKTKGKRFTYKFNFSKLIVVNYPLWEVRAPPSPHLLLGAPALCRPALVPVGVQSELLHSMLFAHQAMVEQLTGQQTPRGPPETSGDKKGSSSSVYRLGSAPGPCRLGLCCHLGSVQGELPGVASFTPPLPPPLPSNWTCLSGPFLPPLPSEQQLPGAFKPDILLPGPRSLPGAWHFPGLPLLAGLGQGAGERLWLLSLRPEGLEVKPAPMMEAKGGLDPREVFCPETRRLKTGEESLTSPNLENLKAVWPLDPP
As to conditions: protein: recombinant; tags: N-terminal GST; dsDNA, one strand shown. A digest of the protocol:
as §1

Another assay deals with T8, ETS2 (Homo sapiens, UniProt P15036 1-469).
T8 sequence: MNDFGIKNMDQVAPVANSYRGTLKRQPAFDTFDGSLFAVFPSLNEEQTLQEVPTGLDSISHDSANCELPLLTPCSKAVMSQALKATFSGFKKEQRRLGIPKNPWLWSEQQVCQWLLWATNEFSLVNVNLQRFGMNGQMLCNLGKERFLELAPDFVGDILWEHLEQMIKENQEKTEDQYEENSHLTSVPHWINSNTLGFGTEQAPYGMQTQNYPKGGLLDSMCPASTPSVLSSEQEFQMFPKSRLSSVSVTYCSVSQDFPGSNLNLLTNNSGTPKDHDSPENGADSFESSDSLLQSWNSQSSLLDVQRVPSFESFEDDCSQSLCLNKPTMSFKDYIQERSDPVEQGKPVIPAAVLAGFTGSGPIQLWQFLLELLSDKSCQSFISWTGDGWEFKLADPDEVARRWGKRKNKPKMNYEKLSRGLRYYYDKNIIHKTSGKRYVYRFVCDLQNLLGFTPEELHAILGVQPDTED
As to conditions: protein: recombinant; tags: N-terminal GST; dsDNA, one strand shown. A digest of the protocol: as §1

The target of another assay is T9, SPDEF (Homo sapiens, UniProt O95238 1-335).
T9 sequence: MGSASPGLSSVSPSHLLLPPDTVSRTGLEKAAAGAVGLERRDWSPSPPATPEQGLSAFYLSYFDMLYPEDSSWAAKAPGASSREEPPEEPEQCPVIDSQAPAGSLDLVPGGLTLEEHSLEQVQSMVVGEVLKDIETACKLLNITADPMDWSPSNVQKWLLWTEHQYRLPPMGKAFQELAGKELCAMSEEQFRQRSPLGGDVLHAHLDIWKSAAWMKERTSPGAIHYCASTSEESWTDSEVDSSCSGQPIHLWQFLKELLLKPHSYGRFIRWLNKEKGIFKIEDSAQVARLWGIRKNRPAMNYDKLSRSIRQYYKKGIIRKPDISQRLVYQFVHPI
Particulars: protein: recombinant; tags: N-terminal GST; dsDNA, one strand shown. A digest of the protocol: as §1

The next assay deals with T10, ETV7 (Homo sapiens, UniProt Q9Y603 1-341).
T10 sequence: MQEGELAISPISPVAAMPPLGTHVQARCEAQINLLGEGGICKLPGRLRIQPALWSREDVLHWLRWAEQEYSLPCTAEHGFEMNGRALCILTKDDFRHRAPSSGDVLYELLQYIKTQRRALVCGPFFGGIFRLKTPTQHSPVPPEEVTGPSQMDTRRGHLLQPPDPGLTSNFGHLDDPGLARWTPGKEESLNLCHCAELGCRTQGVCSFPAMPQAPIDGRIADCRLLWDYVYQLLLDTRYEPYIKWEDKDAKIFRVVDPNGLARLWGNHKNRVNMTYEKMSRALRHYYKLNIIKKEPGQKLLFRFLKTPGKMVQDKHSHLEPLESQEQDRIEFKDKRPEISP
Particulars: protein: recombinant; tags: N-terminal GST; dsDNA, one strand shown. A digest of the protocol:
as §1

The target of another assay is T11, ELF5 (Homo sapiens, UniProt Q9UKW6-2 1-255).
T11 sequence: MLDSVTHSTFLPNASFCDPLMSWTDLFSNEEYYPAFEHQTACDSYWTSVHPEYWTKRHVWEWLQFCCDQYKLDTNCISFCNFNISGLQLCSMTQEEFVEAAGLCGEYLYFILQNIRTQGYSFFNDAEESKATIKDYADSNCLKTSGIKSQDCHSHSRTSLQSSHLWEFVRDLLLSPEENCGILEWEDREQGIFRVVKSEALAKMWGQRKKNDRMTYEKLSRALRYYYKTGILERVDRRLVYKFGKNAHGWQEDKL
As to conditions: protein: recombinant; tags: N-terminal GST; dsDNA, one strand shown. The gist of the method: as §1

The target in the next assay is T12, ETV3 (Homo sapiens, UniProt P41162-2 1-143).
T12 sequence: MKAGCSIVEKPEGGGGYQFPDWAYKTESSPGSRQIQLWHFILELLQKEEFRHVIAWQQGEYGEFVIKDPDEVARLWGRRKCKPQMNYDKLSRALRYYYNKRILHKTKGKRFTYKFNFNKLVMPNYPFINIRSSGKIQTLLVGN
As to conditions: protein: recombinant; tags: N-terminal GST; dsDNA, one strand shown. The gist of the method: as §1

In the next assay the target is ETV6 (Homo sapiens, UniProt P41212 1-452). As to conditions: protein: recombinant; tags: N-terminal GST; dsDNA, one strand shown. The gist of the method:
as §1

Sequence of ETV6 (P41212 whole entry): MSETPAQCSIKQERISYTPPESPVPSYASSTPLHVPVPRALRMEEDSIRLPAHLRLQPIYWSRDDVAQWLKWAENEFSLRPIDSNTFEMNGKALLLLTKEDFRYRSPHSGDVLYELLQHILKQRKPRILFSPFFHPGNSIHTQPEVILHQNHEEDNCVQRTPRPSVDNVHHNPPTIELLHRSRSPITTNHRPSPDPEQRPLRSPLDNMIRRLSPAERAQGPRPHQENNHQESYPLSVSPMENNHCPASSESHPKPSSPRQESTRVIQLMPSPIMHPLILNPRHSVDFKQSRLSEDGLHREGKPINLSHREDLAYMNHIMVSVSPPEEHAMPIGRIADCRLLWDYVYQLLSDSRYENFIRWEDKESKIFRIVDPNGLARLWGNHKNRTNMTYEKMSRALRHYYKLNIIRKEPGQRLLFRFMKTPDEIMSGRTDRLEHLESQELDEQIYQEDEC
Sequence of ETV5 (P41161 whole entry): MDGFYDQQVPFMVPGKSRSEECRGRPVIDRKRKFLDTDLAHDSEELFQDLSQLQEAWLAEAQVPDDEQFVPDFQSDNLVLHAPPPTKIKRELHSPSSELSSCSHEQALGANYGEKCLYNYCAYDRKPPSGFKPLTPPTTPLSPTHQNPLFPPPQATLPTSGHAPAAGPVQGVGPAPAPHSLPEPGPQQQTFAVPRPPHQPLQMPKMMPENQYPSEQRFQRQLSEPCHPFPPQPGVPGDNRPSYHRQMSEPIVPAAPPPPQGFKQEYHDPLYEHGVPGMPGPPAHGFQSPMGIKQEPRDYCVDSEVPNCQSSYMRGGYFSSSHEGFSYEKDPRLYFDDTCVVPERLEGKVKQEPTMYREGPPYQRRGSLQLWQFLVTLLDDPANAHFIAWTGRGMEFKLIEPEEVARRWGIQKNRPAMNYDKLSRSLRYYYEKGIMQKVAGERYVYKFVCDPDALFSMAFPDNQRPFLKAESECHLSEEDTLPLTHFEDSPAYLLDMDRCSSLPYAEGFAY
Sequence of ETV1 (P50549 whole entry): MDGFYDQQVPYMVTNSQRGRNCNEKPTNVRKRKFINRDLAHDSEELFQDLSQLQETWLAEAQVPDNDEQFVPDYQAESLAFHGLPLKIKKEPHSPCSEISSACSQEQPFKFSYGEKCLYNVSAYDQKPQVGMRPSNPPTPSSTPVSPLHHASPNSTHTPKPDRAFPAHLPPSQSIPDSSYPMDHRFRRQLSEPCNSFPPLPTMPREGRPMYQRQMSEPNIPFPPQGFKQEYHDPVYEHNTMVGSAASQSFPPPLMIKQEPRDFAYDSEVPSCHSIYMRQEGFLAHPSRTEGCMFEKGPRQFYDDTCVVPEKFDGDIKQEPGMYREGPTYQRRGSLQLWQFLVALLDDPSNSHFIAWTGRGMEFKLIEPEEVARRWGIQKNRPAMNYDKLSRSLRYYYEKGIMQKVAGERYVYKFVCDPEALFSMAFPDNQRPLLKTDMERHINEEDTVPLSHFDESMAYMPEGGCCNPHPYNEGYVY
Sequence of HSF1 (Q00613 whole entry): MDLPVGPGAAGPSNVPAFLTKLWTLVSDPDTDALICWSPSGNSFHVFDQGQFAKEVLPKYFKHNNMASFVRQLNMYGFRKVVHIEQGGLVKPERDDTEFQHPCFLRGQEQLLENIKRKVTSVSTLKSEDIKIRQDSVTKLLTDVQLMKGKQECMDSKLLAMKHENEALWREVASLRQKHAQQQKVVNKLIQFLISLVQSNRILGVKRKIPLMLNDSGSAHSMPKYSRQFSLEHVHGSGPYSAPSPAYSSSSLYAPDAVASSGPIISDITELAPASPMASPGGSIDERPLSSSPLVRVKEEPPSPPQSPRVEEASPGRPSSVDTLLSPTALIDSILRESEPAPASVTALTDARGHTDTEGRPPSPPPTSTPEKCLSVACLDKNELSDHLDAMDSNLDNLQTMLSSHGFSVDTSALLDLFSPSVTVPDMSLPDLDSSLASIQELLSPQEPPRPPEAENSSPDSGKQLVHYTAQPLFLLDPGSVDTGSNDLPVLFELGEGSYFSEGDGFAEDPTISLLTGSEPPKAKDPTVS

Take TTCAAC: the binding signal is 1.29 fold enrichment (6-mer frequency, TF over GST control) with FEV; 1.29 fold enrichment (6-mer frequency, TF over GST control) in the assay with ETV5; 1.14 fold enrichment (6-mer frequency, TF over GST control) in the assay with HSF1; 1.24 fold enrichment (6-mer frequency, TF over GST control) in the assay with SPIC; 1.28 fold enrichment (6-mer frequency, TF over GST control) with ELF4; 1.33 fold enrichment (6-mer frequency, TF over GST control) with ELK4. In addition, the binding signal with ETV2 was 1.31 fold enrichment (6-mer frequency, TF over GST control); with ELF3 it was 1.38 fold enrichment (6-mer frequency, TF over GST control); with CRX it was 1.15 fold enrichment (6-mer frequency, TF over GST control); with ETV1, 1.35 fold enrichment (6-mer frequency, TF over GST control); with ERF it was 1.31 fold enrichment (6-mer frequency, TF over GST control); in the assay with ETV3L, 1.16 fold enrichment (6-mer frequency, TF over GST control). Also, the binding signal in the assay with ETS2 was 1.29 fold enrichment (6-mer frequency, TF over GST control); with SPDEF, 1.28 fold enrichment (6-mer frequency, TF over GST control); with ETV7, 1.19 fold enrichment (6-mer frequency, TF over GST control); with ELF5, 1.27 fold enrichment (6-mer frequency, TF over GST control); in the assay with ETV3 it was 1.32 fold enrichment (6-mer frequency, TF over GST control); in the assay with ETV6, 1.19 fold enrichment (6-mer frequency, TF over GST control).
